High-throughput results: PubChem BioAssay, National Center for Advancing Translational Sciences (NCATS)
HT1080NT lethal: kills 2HG-producing HT-1080-NT fibrosarcoma cells; Potency, µM (titrated, usually from 46.1 µM), inactives show at the top dose activity, negative = less viability, most hits filed as cytotoxic; 360,000 tested, 1.6% active; AID 686970; HT-1080-NT fibrosarcoma viability, CellTiter-Glo ATP luminescence, 48 h;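 also: NT is the 2HG producing partner of a matched IDH1 knockdown line; potency is read from the fitted curve at half-maximal effect; 0% = DMSO-treated cells and -100% = media-only wells without cells; nearly all actives have a fitted effect of over 55% in size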
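Viability by CellTiter-Glo luminescence after 48 h compound exposure at 37C of HT-1080-NT cells (750/well, RPMI, 5% FBS). % activity scaled between DMSO wells and medium-only wells, then curve-fitted and categorized by curve class.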
DT40 TDP1 no CPT: qHTS for Inhibitors of human tyrosyl-DNA phosphodiesterase 1 (TDP1): qHTS in cells in absence of CPT. DT40 Tdp1-/- hTDP1 cells, no CPT, ATP luminescence, 48 h. AID 686978, 2013. 420,000 tested, 15% active. Potency, µM (highest dose often 46.2 µM), without a hit: at the highest dose activity change, negative = growth inhibition, most hits filed as inhibitors; also: potency is read from the fitted curve at half-maximal effect; nearly all actives have a fitted effect of over 55% in size
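A cellular qHTS used chicken DT40 cells lacking endogenous Tdp1 but carrying stably transfected human TDP1. Compounds were applied without camptothecin, and cell growth kinetics were judged by ATP-dependent luminescence after ≥48 hr.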
uPA generation: inhibitors of cell surface uPA generation. 330,000 tested, 0.31% active. AID 540303. cell surface uPA generation assay, qHTS. Potency, µM (series often up to 38.3 µM), inactives show at the highest dose activity change, negative = inhibition, hits mostly inhibitors; active = well fitted inhibition curve with a large enough effect; inconclusive = small, poorly fitted or top-dose-only effect; inactive = no such curve, though single readings can be large or run the other way; tested in mouse RAW 264.7 cells; also: potency is read from the fitted curve at half-maximal effect; nearly all actives have a fitted effect of over 55% in size
TDP1 cell CPT: growth inhibition of DT40 Tdp1-/-;hTDP1 cells with camptothecin (screen for TDP1 inhibitors); Potency, µM (doses to about 46.2 µM), inactives show at the top dose activity change, negative = growth inhibition, most hits filed as inhibitors; 420,000 tested, 12% active; chicken DT40 Tdp1-/-;hTDP1 cells + 20 nM CPT, ATP luminescence, 48 h; also: potency is read from the fitted curve at half-maximal effect; nearly all actives have a fitted effect of over 55% in size
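Cell growth measured by CellTiter-Glo luminescence after a minimum 48 h, 37 C compound exposure with 20 nM CPT in Tdp1-knockout DT40 cells stably expressing hTDP1, seeded 400/well; qHTS titration format.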
HT1080 IDH1KD tx: kills HT-1080 cells with IDH1 knockdown; HT-1080 IDH1 knockdown viability, ATP luminescence, 48 h; Potency, µM (series often up to 46.1 µM), for the others: at the highest dose activity, negative = toxicity, most hits filed as cytotoxic; 360,000 tested, 2% active; AID 686971;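 also: potency is read from the fitted curve at half-maximal effect; 0% = DMSO wells and -100% = cell-free medium wells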
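CellTiter-Glo luminescence after 48 h compound exposure at 37 degrees C of IDH1-knockdown HT-1080 cells in 5% FBS RPMI. %Activity scaled between DMSO wells and cell-free media wells, with curves fitted and assigned curve classes.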
IL1B secr inh: inflammasome signaling inhibition, IL-1 beta readout; activity change, % at 57.5 µM; THP-1 LPS/ATP IL-1B secretion, AlphaLISA, 16 h; hits give low values; AID 743279; 360,000 tested, 4.7% active; in the data active = activity change below about -50%; inconclusive = mostly about -30% to -49%
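THP-1 cells pretreated 1 hr with compounds (up to 57.5 uM final), then stimulated with LPS (250 ng/mL final) plus ATP (1.25 mM final); secreted IL-1B measured by AlphaLISA after 16 hr, decreased signal indicating inhibition.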
The depositor's hits bear a star; ? = inconclusive; nt = not tested or not shown; [ ] = remark or other dose. Compounds with a hit are over-represented: about 19% of the library has one in this group of screens. Unless noted, calls follow the shape of the dose curve; as a rule, active = well fitted curve in the direction sought with a large enough effect; inconclusive = small, poorly fitted or top-dose-only effect, or another doubt; inactive = no such curve, though single readings can be large; an effect the other way counts as inactive or inconclusive. Unless noted, % is scaled to controls: 0 for no effect and ±100 for the full control effect.

SMILES	HT1080NT lethal	DT40 TDP1 no CPT	uPA generation	TDP1 cell CPT	HT1080 IDH1KD tx	IL1B secr inh
O=C(Nc1ccccc1OC(F)F)c1ccc(S(=O)(=O)N2CCOCC2)cc1	9%	1%	18%	4%	0%	9
c1ccc(Cn2c[n+](Cc3ccccc3)c3ccccc32)cc1	?	2.9µM*	-13%	3.3µM*	?	-4
CCc1nnc(NC(=O)CSc2nnc3nc(C)cc(C)n23)s1	16%	0%	-1%	-7%	11%	14
CCN(CC)c1ccc(/C=N/NC(=O)CCC(=O)NCc2ccccc2)c(O)c1	-28%	5.2µM*	-8%	5.2µM*	?	48
Cc1ccc(S(=O)(=O)CC(=O)Nc2sc3c(c2C#N)CCCCC3)cc1	nt	-19%	nt	-21%	nt	nt
Cc1cc(NC(=O)Nc2ccccc2[N+](=O)[O-])n(C)n1	-3%	16%	7%	-2%	-5%	2
COc1ccccc1N1CCN(C(=O)C2c3ccccc3Oc3ccccc32)CC1	4.1µM*	2.9µM*	-14%	2.9µM*	1.8µM*	24
Nc1nn2c(-c3ccccc3)cc(=O)[nH]c2c1N=Nc1ccc(Br)cc1	-6%	16µM*	-1%	?	-2%	6
COc1ccc(C2CC(C(F)(F)F)n3nc(C(=O)N(C)Cc4cn(C)nc4C)c(Cl)c3N2)cc1 (stereo not given)	5%	18µM*	-3%	?	-1%	38
COc1ccc(C(=O)NNC(=O)CN2CCC(n3nnc4cc(F)ccc43)CC2)cc1	4%	-29%	-5%	-21%	7%	1
COc1ccc(OCC(=O)N2c3ccc(C)cc3C3CN(C)CCC32)cc1 (stereo not given)	-15%	2%	5%	18%	0%	6
CS(=O)(=O)c1ccc(Cn2c3c(c4cc(F)cc(F)c42)CCC[C@H]3CC(=O)O)cc1	nt	-7%	nt	14%	nt	nt
O=C(NNC(=O)c1ccccc1Cl)c1ccc2c(c1)OCCO2	-1%	-1%	?	-1%	7%	-12
Fc1ccc(CNc2ccc(N3CCN(Cc4ccccc4)CC3)cc2)cc1	-27%	?	-10%	?	-15%	?
COc1ccc(CN2CCC2(C)C(=O)Nc2cnc3ccccc3c2)c2ccccc12 (stereo not given)	?	?	nt	?	?	-20
Cc1sc2c(c1C)c(=O)n(-c1cccc(C(F)(F)F)c1)c(=O)n2Cc1ccccc1C#N	nt	-16%	nt	-20%	nt	nt
CC(OC(=O)COc1ccccc1[N+](=O)[O-])C(=O)Nc1ccc(N2CCOCC2)cc1 (stereo not given)	0%	5%	0%	0%	11%	7
CCc1ccc2[nH]c(=O)c(C(c3nnnn3CCOC)N3CCN(c4ccc(F)cc4)CC3)cc2c1 (stereo not given)	?	?	-6%	?	?	-8
Cc1cccc(OCCn2c(=S)[nH]c3ccccc32)c1	-15%	?	2%	23µM*	?	-8
CCCCCC(=O)N1C[C@@H](O)[C@H](n2cc(-c3ccc(F)cc3)nn2)C[C@@H]1c1ccccc1	-17%	10µM*	nt	23µM*	-17%	-15
CCc1nnc(NC(=O)CSc2nc3cc4c(cc3cc2C)OCCO4)s1	-1%	-22%	nt	-15%	18%	2
COc1cc(/C=C/C(=O)OCC(=O)c2ccc(OC(F)F)cc2)ccc1O	-19%	15µM*	-9%	?	?	-23
Cc1cccc(CN2CCN(C(=O)CCl)CC2)c1	-4%	16µM*	-12%	15µM*	?	-106*
CCN(CC(=O)Nc1ccccc1C(F)(F)F)CC(=O)c1[nH]c(C)c(C(C)=O)c1C	-5%	16µM*	nt	23µM*	-3%	2
CCCCCC(=O)N1C[C@H](O)[C@@H](n2cc(COC(=O)c3ccccc3)nn2)C[C@@H]1c1ccc(Cl)cc1	-1%	26µM*	nt	?	1%	-6
